Screening results as filed in PubChem.
GPT2 inhibitor = Primary qHTS assay for inhibitors of Glutamate pyruvate transaminase 2 (GPT2); Recombinant GPT2, coupled pyruvate oxidase/HRP Amplex Red fluorescence; 100,000 compounds, 0.25% hits; Potency, µM (doses to about 57.7 µM), for inactives: at the top dose activity change, negative = inhibition, hits mostly inhibitors; Alanine aminotransferase 2 (Homo sapiens), Q8TD30; active = well fitted inhibition curve with a large enough effect; inconclusive = small, poorly fitted or top-dose-only effect; also: % is scaled to controls: 0 for no effect and ±100 for the full control effect; nearly all actives have a fitted effect of over 60% in size
Target sequence (Q8TD30 whole entry, looked up): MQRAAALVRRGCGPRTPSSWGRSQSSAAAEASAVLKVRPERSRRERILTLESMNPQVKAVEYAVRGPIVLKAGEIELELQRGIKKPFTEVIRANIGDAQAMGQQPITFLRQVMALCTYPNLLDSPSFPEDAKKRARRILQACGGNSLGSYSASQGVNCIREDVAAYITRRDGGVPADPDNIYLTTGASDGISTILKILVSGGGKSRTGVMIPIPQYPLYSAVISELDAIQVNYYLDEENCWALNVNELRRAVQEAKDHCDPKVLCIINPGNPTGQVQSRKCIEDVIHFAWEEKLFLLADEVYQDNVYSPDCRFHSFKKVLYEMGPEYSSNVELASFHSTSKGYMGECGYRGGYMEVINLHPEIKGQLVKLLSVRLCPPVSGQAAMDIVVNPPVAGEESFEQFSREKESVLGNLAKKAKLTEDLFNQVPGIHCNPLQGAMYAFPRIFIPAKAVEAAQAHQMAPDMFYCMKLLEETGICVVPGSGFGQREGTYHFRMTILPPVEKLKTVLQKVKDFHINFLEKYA
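GPT2 10ng/uL, a-KG 250uM, L-Ala 2mM, HEPES pH7.5 + 0.0001% Tween; 30 min RT. Then Amplex mix (PO/HRP/ThPP), 30 min RT dark, fluorescence. AOA 50uM used as positive control.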
NPR1 antag = Natriuretic polypeptide receptor (hNpr1) antagonism - Primary qHTS; HEK293 hNpr1 GloSensor cGMP, ANP-stimulated luminescence; Potency, µM (series often up to 46.3 µM), without a hit: at the highest dose activity change, negative = inhibition, actives largely listed as inhibitors; AID 1347048, 2019; Atrial natriuretic peptide receptor 1 (Homo sapiens), P16066; 76,000 compounds, 1.6% hits; also: % is scaled to controls: 0 for no effect and ±100 for the full control effect; nearly all actives have a fitted effect of over 60% in size
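Compound pre-incubated 30 min at room temperature on GloSensor-loaded HEK293 cells stably carrying hNpr1 and the pGS-40F cGMP biosensor. Stimulation uses hNppA at 0.1 nM final; luminescence is taken at baseline and 20 min post-agonist.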
NPR1 antag cnf = Natriuretic polypeptide receptor (hNpr1) antagonism - Confirmation; shares compounds with NPR1 antag; HEK293 hNpr1 cGMP GloSensor luminescence, ANP-stimulated; Potency, µM (titrated, usually from 57.6 µM), without a hit: top-dose activity change, negative = inhibition, most hits filed as inhibitors; 1,400 compounds, 76% hits; also: nearly all actives have a fitted effect of over 70% in size
Npr2 selectivity = Natriuretic polypeptide receptor (hNpr2) antagonism - Subtype selectivity assay. shares compounds with NPR1 antag. HEK293 hNpr2 GloSensor cGMP luminescence, CNP-stimulated. Potency, µM (top dose mostly 57.6 µM), for the others: at the highest dose activity change, negative = inhibition, hits mostly inhibitors. 1,400 compounds, 67% hits. AID 1347046, 2019; also: nearly all actives have a fitted effect of over 70% in size
FLuc counter = Natriuretic polypeptide receptor (hNpr1) antagonism - Confirmation firefly luciferase (FLuc) inhibition counterscreen. shares compounds with NPR1 antag. purified FLuc enzyme, luminescence, Km substrate. Potency, µM (series often up to 57.6 µM), without a hit: at the top dose activity change, negative = inhibition, usual class: inhibitors. 1,400 compounds, 0.7% hits. AID 1347047, 2019; active = well fitted inhibition curve with a large enough effect; inconclusive = small, poorly fitted or top-dose-only effect; also: 0% is about no effect
GloSensor ctrl = Natriuretic polypeptide receptor (hNpr1) antagonism - Counterscreen GloSensor control cell line; shares compounds with NPR1 antag; HEK293 GloSensor cGMP, SNP-stimulated, luminescence; Potency, µM (doses to about 57.6 µM), for the others: at the highest dose activity change, negative = inhibition, usual class: inhibitors; 1,400 compounds, 69% hits; AID 1347051, 2019; also: % is scaled to controls: 0 for no effect and ±100 for the full control effect; nearly all actives have a fitted effect of over 70% in size
Active calls of the source: *; i = inactive; ? = inconclusive; . = no result given; [ ] = remark or other dose. Only a selection was taken, and hits are over-represented in it overall. Unless noted, calls follow the shape of the full dose curve. Potency is read from the fitted curve at half-maximal effect.

SMILES	GPT2 inhibitor	NPR1 antag	NPR1 antag cnf	Npr2 selectivity	FLuc counter	GloSensor ctrl
Clc1ccc(CN2CC[C@H](c3nc4cc(Cl)ccc4o3)C2)cc1	4.2%[88.5 µM]	-21.5%[70.6 µM]	.	.	.	.
COc1ccc(NC(=O)C2CN(S(=O)(=O)c3cccnc3)CC23CCCCC3)cc1 (stereo not drawn)	-10.5%	3.0%	.	.	.	.
Cn1ncc2c(C(=O)NCc3ccc(F)cc3)cc(-c3ccccc3)nc21	-1.4%	.	.	.	.	.
Cc1ccccc1CC(=O)N1CCC(Cc2nc(-c3cnccn3)no2)CC1	-3.0%	-0.3%	.	.	.	.
CCn1cc(-c2ccc(C)cc2)cc1C(=O)N1CCN(c2ccccn2)CC1	?	14.1µM*	19.3µM*	19.3µM*	-1.6%	15.3µM*
O=C(Cc1ccc2c(c1)OCO2)N1CCNc2cnc(Nc3cccc(F)c3)nc2C1	2.1%[88.5 µM]	39.8µM*	35.3µM*	35.3µM*	6.1%[86.2 µM]	35.3µM*
CCOc1ccc(-c2cc3c(=O)n(CCNC(=O)c4cccc(C#N)c4)ccn3n2)cc1	2.6%	-1.3%	.	.	.	.
CCC1=C(C(=O)OC)C(c2ccccc2)N2C(CC(=O)N(C)Cc3ccccc3)=CSC2=N1 (stereo not drawn)	-13.8%	-22.0%	.	.	.	.
O=C(Cc1ccsc1)N1CCC(Cc2nc(-c3ccc(F)cc3)no2)CC1	?	5.01µM*	4.85µM*	4.85µM*	3.4%	3.85µM*
COc1ccc(-c2noc(C(=O)NC3CCC3)c2[C@H](C)O)cc1	i	-16.0%[70.6 µM]	.	.	.	.
COc1cccc(CCC(=O)N2CCC(n3cc(-c4nc(-c5ccccc5)no4)nn3)C2)c1 (stereo not drawn)	-8.3%	14.1µM*	21.7µM*	24.3µM*	-28.6%	21.7µM*
O=C(O)c1cc2c(s1)CCN(C(=O)c1ccc(F)cc1)C2	4.4%	0.9%	.	.	.	.
O=C(c1ccccc1OCC1CCCN(Cc2ccncc2F)C1)N1CCCCC1 (stereo not drawn)	4.1%	-10.2%	.	.	.	.
Clc1cccc(-c2cnc([C@@H]3COCCN3Cc3cnc[nH]3)[nH]2)c1	-3.8%[88.5 µM]	-20.3%[70.6 µM]	.	.	.	.
O=C(C1CC1)N1CCC(c2noc(-c3cccnc3)n2)C1 (stereo not drawn)	i	-2.1%	.	.	.	.
Cc1nn2c(c1-c1ccccc1OCc1ccccc1)N(C(=O)CCc1cccnc1)CCC2	-7.0%	?	?	?	3.7%	-2.3%
CCc1ccc(CN2CCCC23Cc2ccccc2CNC3=O)cc1 (stereo not drawn)	i	.	.	.	.	.
O=C1[C@@H]2C[C@@H](CN2CC2CC2)Oc2ccccc2N1Cc1cccnc1	0.5%[88.5 µM]	-16.7%[70.6 µM]	.	.	.	.
FC(F)(F)c1cccc(-c2cc(-c3cccnc3)c3cncn3c2)c1	-4.5%[88.5 µM]	-17.4%[70.6 µM]	.	.	.	.
O=C(Nc1ccc2c(c1)OCCO2)N1CCC(Cc2noc(C3CCOCC3)n2)C1 (stereo not drawn)	-14.7%	-12.7%	.	.	.	.
CC(=O)Nc1ccccc1-c1c(C)nn2c1N(C(=O)Cc1ccccc1)CCC2	-8.1%[88.5 µM]	-1.5%[70.6 µM]	.	.	.	.
COc1ccc(OC)c(CN2CCCn3nc(C)c(-c4cccnc4N4CCOCC4)c32)c1	i	-17.8%	.	.	.	.
COc1ccc(CNC(=O)[C@@H]2Cc3cn(Cc4cccnc4)c4cccc(c34)[C@H](CC(C)C)N2)cc1	-41.1%	-12.4%	.	.	.	.
CC(=O)c1ccc(NC(=O)N[C@H]2CO[C@H]3[C@@H]2OC[C@@H]3n2nnnc2Oc2ccc(-n3ccnc3)cc2)cc1	2.8%	-4.4%	.	.	.	.
CN1CCN(c2cc(=O)c3ccnc(-c4cn[nH]c4)c3o2)CC1	0.2%[88.5 µM]	0.4%[70.6 µM]	.	.	.	.
SMILES	GPT2 inhibitor	NPR1 antag	NPR1 antag cnf	Npr2 selectivity	FLuc counter	GloSensor ctrl
O=C(c1ccc(Oc2ccccc2)cc1)N1CCNc2cnc(Nc3cccnc3)nc2C1	-16.9%	?	.	.	.	.
COc1ccc(NC(=O)c2ccc(-c3nnc4ccc(NC(=O)C5CC5)cn34)cc2)cc1	i	-4.1%	.	.	.	.
C=CCOC(=O)C1=C(C)N=C2SC=C(CC(=O)N3CCCC3)N2C1c1ccccc1Cl (stereo not drawn)	i	12.6µM*	24.3µM*	24.3µM*	-2.5%	?
CC(=O)N1CCC([C@@H]2CN(Cc3cc(F)c(F)c(F)c3)C[C@H]2CO)CC1	0.5%	8.1%	.	.	.	.
O=C(OCc1ccccc1)N1CCC(Oc2cnc3c(ccn3-c3cncnc3)c2)CC1	-4.0%[88.5 µM]	?	.	.	.	.
O=C(c1ccccc1)N1CCC2(CC1)N=C(c1ccc(Br)cc1)NO2	i	15.8µM*	27.3µM*	?	0.6%	?
COc1cccc(CC(=O)N2CCCn3nc(C)c(-c4ccccc4-c4ccccc4)c32)c1	4.7%[88.5 µM]	?	?	31.4µM*	2.0%[86.2 µM]	-24.9%[86.2 µM]
O=C(Nc1ccc(Cl)cc1)c1nc2c(o1)CCN(CC1CCCC1)CC2	3.4%[88.5 µM]	28.2µM*	35.3µM*	31.4µM*	-14.0%[86.2 µM]	25µM*
COc1ccc(CC(=O)N2CC[C@H]3CC(=O)N(CCN4CCNC4=O)CC[C@H]3C2)cc1	4.7%[88.5 µM]	0.6%[70.6 µM]	.	.	.	.
COc1cccc(-c2ccccc2NC(=O)C2CCN(Cc3cc(OC)ccc3O)CC2)c1	?	?	24.3µM*	?	-17.2%	27.3µM*
CCn1cc(-c2ccc(Cl)cc2)cc1C(=O)N1CCN(c2ccccn2)CC1	i	?	.	.	.	.
O=C1Nc2ccccc2CC12CCCN2CC1CCCCC1 (stereo not drawn)	-10.8%	.	.	.	.	.
Cc1nn2c(c1-c1ccccc1OCc1ccccc1)N(C(=O)c1cccnc1)CCC2	i	2.7%[70.6 µM]	.	.	.	.
Cc1nn2c(c1-c1ccccc1C(C)C)N(Cc1ccc(C(=O)O)cc1)CCC2	i	-0.4%[70.6 µM]	.	.	.	.
Cc1noc(C2CC3(CCN(C(=O)CCCc4ccccc4)CC3)CN2C)n1 (stereo not drawn)	0.1%	.	.	.	.	.
COC(=O)C1=C(C)N=C2SC=C(CC(=O)N3CCC(C)CC3)N2C1c1cccc(OC)c1 (stereo not drawn)	i	?	?	19.3µM*	-1.0%	-6.4%
CCc1ccc(CNC(=O)c2ccc3c(c2)N(C)C2CCCCN2C3=O)cc1 (stereo not drawn)	1.3%	-3.0%	.	.	.	.
COc1ccc(OCC(=O)N2CCC(Cc3nc(-c4cnccn4)no3)CC2)cc1	i	-1.6%	.	.	.	.
O=C(CCCc1ccccc1)N1CCCC(Cc2nc(C3CCOCC3)no2)C1 (stereo not drawn)	-0.2%	-0.3%	.	.	.	.
O=C(N[C@H](c1ccccn1)C1CC(O)C1)C1(c2ccc(Cl)cc2)CCC1 (stereo partly drawn)	-3.5%[11.5 µM]	?	?	19.3µM*	0.8%	0.7%
